KB-V1 MDR tox = qHTS assay for MDR1-selective chemotherapeutics: Primary screen using the drug-selected MDR subline cells KB-V1; AID 1347076, 2019; KB-V1 MDR cells viability, CellTiter-Glo, 72 h; Potency, µM (series often up to 46.1 µM), usual class: cytotoxic; 400,000 compounds, 3.4% hits; further: on the % scale 0 is the no-effect control and ±100 the full control effect; nearly all actives have a fitted effect of over 60% in size
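Cytotoxicity toward P-gp-expressing KB-V1 cells was determined as loss of CellTiter-Glo luminescence after 72 h at 37 degrees C. Compounds were tested in quantitative HTS format across a concentration range, with curves fitted to normalized data.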
KB-3-1 cytotox = qHTS assay for MDR1-selective chemotherapeutics: Primary screen using the parental adenocarcinoma cell KB-3-1 | Potency, µM (titrated, usually from 46.1 µM), most hits filed as cytotoxic | AID 1347075, 2019 | 400,000 compounds, 1.4% hits | KB-3-1 viability, CellTiter-Glo ATP luminescence, 72 h; further: on the % scale 0 is the no-effect control and ±100 the full control effect; nearly all actives have a fitted effect of over 60% in size
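Cells are dispensed, compounds pinned in, plates held at 37 °C for 72 h, then CellTiter-Glo is added and luminescence read after 10 minutes. Cell line: parental KB-3-1 in phenol-red-free DMEM, 10% FBS.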
SW480 rerep = A quantitative high throughput screen for small molecules that induce DNA re-replication in SW480 colon adenocarcinoma cells; Potency, µM (titrated, usually from 46.1 µM), inactives show at the highest dose re-replication activation, actives largely listed as activators; SW480 DNA re-replication, Hoechst DNA content imaging, 48 h; 340,000 compounds, 1.8% hits; further: % of control where 0% means no effect; nearly all actives have a fitted effect of over 55% in size
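Hoechst fluorescence of nuclei (405 nm excitation, 500-530 nm emission) measured by plate-scanning imager after 48 hr compound exposure at 37 C; re-replication scored as increased number of nuclei with elevated intensity.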
HT1080 IDH1KD tx = qHTS for induction of synthetic lethality in tumor cells producing 2HG: qHTS for the HT-1080-IDH1KD cell line; Potency, µM (doses to about 46.1 µM), inactives show at the top dose activity, negative = toxicity, usual class: cytotoxic; 360,000 compounds, 2% hits; HT-1080 IDH1 knockdown viability, ATP luminescence, 48 h; AID 686971, 2013;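 further: 0% = DMSO wells and -100% = cell-free medium wells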
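In this qHTS, HT-1080 cells depleted of IDH1 are exposed for 48 h at 37 °C to compound titrations. Toxicity is scored from CellTiter-Glo luminescence, with DMSO as full viability and medium alone as none.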
HT1080NT lethal = qHTS for induction of synthetic lethality in tumor cells producing 2HG: qHTS for the HT-1080-NT fibrosarcoma cell line. 360,000 compounds, 1.6% hits. Potency, µM (top dose mostly 46.1 µM), without a hit: at the highest dose activity, negative = less viability, usual class: cytotoxic. HT-1080-NT fibrosarcoma viability, CellTiter-Glo ATP luminescence, 48 h;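 further: NT is the 2HG producing partner of a matched IDH1 knockdown line; 0% = DMSO-treated cells and -100% = media-only wells without cells; nearly all actives have a fitted effect of over 55% in size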
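Luminescent CellTiter-Glo readout after 48 hours of compound exposure at 37 degrees C defined viability of HT-1080-NT cells. Activity was normalized to DMSO wells and cell-free media wells; concentration-response curves were fitted and assigned curve classes.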
MCF10A rerep = A quantitative high throughput screen for small molecules that induce DNA re-replication in MCF 10a normal breast cells; MCF 10A DNA re-replication, Hoechst nuclear intensity, 48 h; Potency, µM (highest dose often 46.1 µM), for the others: at the highest dose activity, positive = re-replication, actives largely listed as activators; 350,000 compounds, 2.9% hits; further: % of control where 0% means no effect; nearly all actives have a fitted effect of over 50% in size
An asterisk follows results filed as active; i = inactive; ? = inconclusive; . = no result shown. Rows were chosen to be rich in hits. Some 8% of all compounds tested hit in one or more screens of this group. The call rests on the fitted dose curve; in most records, active means well fitted curve in the direction sought with a large enough effect; inconclusive means small, poorly fitted or top-dose-only effect, or another doubt; inactive means no such curve, though single readings can be large; an effect the other way counts as inactive or inconclusive. Potency means the concentration at half of the fitted maximal effect.

SMILES	KB-V1 MDR tox	KB-3-1 cytotox	SW480 rerep	HT1080 IDH1KD tx	HT1080NT lethal	MCF10A rerep
COc1cc(/C=C2\N=C(C)OC2=O)cc(OC)c1OC	i	i	2%	11%	11%	2%
COc1c(Cl)cc(C(=O)NN)cc1Cl	i	i	13µM*	2.6µM*	2.1µM*	?
COc1cc(C(=O)O/N=C2\C=CC(=O)C(C)=C2)cc(OC)c1OC	?	?	5.8µM*	?	23µM*	?
Cc1ccc(Nc2nc(N)c(C#N)c(CC#N)c2C#N)cc1	i	i	?	?	?	21µM*
O=C1NC(Cc2c[nH]c3ccccc23)C(=O)N1CCOc1ccc(F)cc1 (stereo not given)	i	i	-3%	-1%	-21%	6%
Cc1nn(C)c(C)c1/C=N/NC(=O)CCn1nc(C)c([N+](=O)[O-])c1C	?	i	-12%	11%	3%	4%
COc1cc2c3nnc(-c4ccc(F)cc4)c-3cn(Cc3ccccc3F)c2cc1OC	i	15µM*	?	?	?	9.2µM*
CCc1ccccc1NC(=O)C1CCN(C2=NS(=O)(=O)C(c3ccc(C)c(C)c3)=C2C)CC1	i	i	.	.	.	.
Cc1cccc(-n2cc(CNCCN3CCOC3=O)c(-c3cccc(F)c3)n2)c1	i	i	?	?	-19%	-8%
Cc1nc(C)c2c(=O)cc(-c3ccccc3)[nH]c2n1	3.2µM*	7.1µM*	8.9µM*	8.9µM*	10µM*	7.9µM*
CC1CC1c1ccc(/C=C(\C#N)C(=O)Nc2ccccc2Cl)o1 (stereo not given)	?	i	4%	11%	6%	16µM*
Cc1cccn2c(=O)c(C=O)c(N3CCCCCC3)nc12	15µM*	i	-9%	?	-6%	?
O=C(CNc1ccccc1Cl)Nc1cc(S(=O)(=O)N2CCOCC2)ccc1Cl	i	i	5%	0%	-4%	-3%
CN(C)c1ccc(C(=O)/C=C/c2cccnc2)cc1	?	18µM*	?	?	?	?
CN(C)CCSc1nnc2sc3ccccc3n12	i	?	0%	-3%	-5%	0%
O=S(=O)(Nc1cccc(-c2ccc(N3CCOCC3)nn2)c1)c1ccccc1C(F)(F)F	i	i	.	.	.	.
c1ccc2c(CCc3c[nH]c4ccccc34)ccnc2c1	i	?	.	.	.	.
N[C@H](Cc1ccc(O)c(O)c1)C(=O)O	.	.	-16%	.	.	-6%
CCOc1ccc(C(C)NC(=O)Cc2ccccc2)cc1OCC (stereo not given)	i	?	15µM*	13%	20%	-6%
Cc1ccc(C(=O)C(C)OC(=O)c2cc3cc([N+](=O)[O-])ccc3oc2=O)cc1 (stereo not given)	i	i	0%	11µM*	-15%	-6%
CCOC(=O)c1[nH]c2ccc(C)cc2c1NC(=O)CN1CCCCC1	i	i	3%	-4%	-6%	17%
COc1cccc(NC(=O)C2C3C=CC4(O3)C2C(=O)N(CCCN2CCCCC2)C4C(=O)NC2CCCCC2)c1 (stereo not given)	i	i	10%	0%	-8%	-1%
O=C(NN1CCCCC1)c1cccc(COc2ccc(Cl)cc2)c1	15µM*	i	-5%	8%	6%	12%

Screening data: PubChem BioAssay, National Center for Advancing Translational Sciences (NCATS)
